# AmpC inh det: AmpC beta-lactamase inhibition, detergent assay; P00811; purified AmpC, nitrocefin hydrolysis with detergent; Potency, µM (series often up to 28.7 µM), without a hit: at the highest dose activity change, negative = inhibition; hit rate 0.09% among 71,000; AID 584; active = well fitted curve in the direction sought with a large enough effect; inconclusive = small, poorly fitted or top-dose-only effect; note: % is set by controls: 0 for no effect and ±100 for the full control effect
# Target sequence (P00811 whole entry, looked up): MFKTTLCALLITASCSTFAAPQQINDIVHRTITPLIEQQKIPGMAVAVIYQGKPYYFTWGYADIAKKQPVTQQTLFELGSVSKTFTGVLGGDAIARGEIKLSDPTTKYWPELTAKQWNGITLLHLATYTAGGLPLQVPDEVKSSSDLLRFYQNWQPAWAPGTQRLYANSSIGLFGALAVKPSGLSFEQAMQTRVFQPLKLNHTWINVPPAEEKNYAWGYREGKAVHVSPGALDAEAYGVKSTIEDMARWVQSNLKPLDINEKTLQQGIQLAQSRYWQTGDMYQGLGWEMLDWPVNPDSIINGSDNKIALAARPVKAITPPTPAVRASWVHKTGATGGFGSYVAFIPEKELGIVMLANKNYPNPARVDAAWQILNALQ
#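 E. coli AmpC (5.3 nM) in 20 mM phosphate pH 7.0 with 0.01% Triton X-100, preincubated 15 min RT with compound; nitrocefin (2 uL of 800 uM stock) hydrolysis followed by 480 nm absorbance every 20 s over 4 min.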
# Prx2 Sm inh: blocks S. mansoni peroxiredoxin 2 enzymatic activity. S. mansoni Prx2 activity coupled to TGR/GSH (TGR is thioredoxin glutathione reductase), NADPH fluorescence loss, qHTS. Potency, µM. hit rate 0.07% among 65,000. AID 448
#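 Prx2 inhibition was measured as reduced NADPH consumption when electrons flowed from NADPH through TGR and glutathione to Prx2 and H2O2. Plates were read kinetically over 8 min; enzyme reagents were held at 4 deg C during dispensing.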
# AmpC nodet inh: AmpC beta-lactamase inhibition, detergent-free assay; AmpC nitrocefin hydrolysis, absorbance 480 nm, no detergent; Potency, µM (series often up to 28.7 µM), for the others: at the top dose activity change, negative = inhibition; hit rate 1.8% among 71,000; AID 585; note: % of control where 0% means no effect
#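 AmpC, 20 mM phosphate pH 7.0; 15 min cpd preinc, RT; start with nitrocefin (800 uM stock); A480 kinetic read, 20 s intervals, 4 min. No-enzyme wells = negative control.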
# Anthrax LT inh: inhibitors of anthrax lethal toxin internalization. AID 912. hit rate 0.67% among 70,000. Cells, anthrax lethal toxin internalization, FRET ratio (460/530). Potency, µM (top dose mostly 40 µM), inactives show at the highest dose activity change, negative = inhibition, hits mostly inhibitors; note: % is set by controls: 0 for no effect and ±100 for the full control effect; nearly all actives have a fitted effect of over 50% in size
# * marks the source's active call; other numbers are inactive results; ? = inconclusive; . = not tested or not shown; [ ] = dose if it differs, or a comment. Shown are actives, neighbours in structure and some others; about 2.6% of the full set was active somewhere. Unless noted, calls come from the whole dose curve. Potency is the fitted concentration of half-maximal effect.
SMILES,AmpC inh det,Prx2 Sm inh,AmpC nodet inh,Anthrax LT inh
O=C(COC(=O)c1cccc(NC(=O)c2ccco2)c1)c1ccc(Br)cc1,1%,>57,-24%,13µM*
O=C(Nc1cc(Cl)ccc1O)c1cc2n(n1)C(C(F)(F)F)CC(c1ccc3c(c1)OCO3)N2 (configuration not stated),-3%,>57,7.9µM*,?
O=c1cccc2n1C[C@@H]1C[C@H]2CN2CCCC[C@H]12,-2%,>57,-5%,?
OC[C@@H]1O[C@@H](n2cnc3c(NC4CCCCC4)ncnc32)[C@@H](O)[C@H]1O,-4%,>57,-4%,?
CCN(CCO)C[C@H]1CCC[C@H]2CCCC[C@@H]21,-3%[5.75 µM],>57,-3%[5.75 µM],?
c1ccc(C2=Nn3c(nnc3-c3cc(-c4ccccc4)n[nH]3)SC2)cc1,3%,>57,38%,13µM*
CCCCN(C)C(=O)C(Cc1ccccc1)NS(=O)(=O)c1ccc2c(c1)CCC(=O)N2 (configuration not stated),11%,>57,4µM*[single pt active],9%
Cc1ccc2c(c1)NC(=O)C(CC(=O)NC1CCCCC1C)O2 (configuration not stated),13%,>57,4µM*[single pt active],-5%
CCCC[N+]1(C)[C@@H]2CC(OC(=O)[C@@H](CO)c3ccccc3)C[C@H]1[C@H]1O[C@H]12 (some centres not stated),-1%,>57,-1%,1%
COc1ccc(Cn2c(C)nc3c(c2=O)c2nc4ccccc4nc2n3Cc2ccco2)cc1,13%,>57,49%,?
Cc1ccc(Cl)cc1N1CCN(C(=O)c2cc3c(=O)n(C)c4ccccc4c3n2C)CC1,13%,>57,4µM*[single pt active],-12%
CC(=O)Nc1ccc(S(=O)(=O)Nc2cccc(-c3nc4cc(C)ccc4o3)c2)cc1,-4%,>57,38%,13µM*
CCOc1ccc(OCC)c(S(=O)(=O)NCc2ccc3c(c2)OCO3)c1,14%,>57,4µM*[single pt active],-11%
CC(CN1CCCCC1)OC(=O)c1ccc2c(c1)OCO2 (configuration not stated),-1%,>57,-10%,-3%
Cc1onc(-c2c(F)cccc2Cl)c1C(=O)NCc1cccs1,-2%,>57,-3%,11%
O=C(O)[C@@H]1[C@@H]2O[C@H]([C@@H](Br)[C@H]2Br)[C@H]1C(=O)O,-2%[5.75 µM],>57,6%[5.75 µM],-12%[8 µM]
CN(Cc1ccco1)c1ncnc2ccc(-c3ccccc3C#N)cc12,8%,>57,72%,?
COc1ccc(C2CC(c3c(Cl)cccc3Cl)n3nc(N)nc3N2)cc1 (configuration not stated),7%,>57,4µM*[single pt active],?
O=[N+]([O-])c1ccc2c(c1)S(=O)c1ccccc1-2 (configuration not stated),-6%[5.75 µM],>57,1%[5.75 µM],3%[8 µM]
COc1ccc(OCc2nnc3n2N=C(c2ccc(OC)cc2)CS3)cc1,14%,>57,4µM*[single pt active],-1%
COC(=O)[C@@H]1C[C@@H]1[C@@H](NP(=O)(c1ccccc1)c1ccccc1)c1ccccc1,2%,.,96%,-6%
CSCC[C@@H](C(=O)Nc1ccc2c(c1)OCCO2)N1Cc2ccccc2C1=O,8%,>57,4µM*[single pt active],-7%
CCCCSCCCNC(=O)CS(=O)Cc1nc(-c2cccc(C)c2)oc1C (configuration not stated),-3%,>57,107%,3%
COc1ccc(-n2nnnc2S(=O)(=O)CC(=O)N2CCCCC2)cc1,8%,?,11%,3.2µM*
c1ccc(C2CC(c3ccccc3)n3ncnc3N2)cc1 (configuration not stated),0%,>57,16%,7%
SMILES,AmpC inh det,Prx2 Sm inh,AmpC nodet inh,Anthrax LT inh
Cc1cc(NC(=O)C2CC(c3ccc(F)cc3)=NO2)no1 (configuration not stated),11%,>57,4µM*[single pt active],-23%
CC1CCCCN1CCNC(=O)c1cnn2ccccc12 (configuration not stated),14%,.,3.2µM*[single pt active],-9%
Ic1ccccc1CN[C@@H]1C2CCN(CC2)[C@H]1C(c1ccccc1)c1ccccc1,0%,>57,91%,16µM*
Cc1ccc(N2C(=O)c3ccccc3C2Nc2ccccc2F)nc1 (configuration not stated),10%,>57,4µM*[single pt active],?
Cc1cc(=O)oc2cc(O)c(CN(C)CC(=O)O)cc12,-2%[5.75 µM],>57,-4%[5.75 µM],-6%[8 µM]
O=C(CCCN1CCC2(CC1)C(=O)N(CCc1ccc(N=C=S)cc1)CN2c1ccccc1)c1ccc(F)cc1,-5%,>57,31%,?
COc1ccccc1-c1nnc2sc(COc3ccc(Cl)cc3Cl)nn12,-4%,>57,49%,10µM*
Cc1ccc(-c2cn(S(=O)(=O)c3cccc4nsnc34)nc2N)cc1,-3%,>57,-13%,25%
Nc1nn(S(=O)(=O)c2cccc3nsnc23)cc1-c1ccc(Br)cc1,-6%,>57,13µM*[single pt active],?
Cc1ccc2c(c1)NC(=O)C(CC(=O)NCCCN1CCCCC1)O2 (configuration not stated),8%,>57,2%,-4%
CN1CCN(CCCNC(=O)c2ccc(CS(=O)(=O)c3ccc(Br)cc3)o2)CC1,10%,>57,22%,-2%
Cc1c2ccncc2c(C)c2c1[nH]c1ccccc12,-4%[12.8 µM],>57,1%[12.8 µM],5µM*
CCCCCC[C@H]1C(=O)O[C@@H](C)[C@H](NC(=O)c2cccc(NC=O)c2O)C(=O)O[C@@H](C)[C@@H]1OC(=O)CC(C)C,-3%,>57,4%,?
Cc1nnc(SCCc2ccccc2)[nH]c1=O,11%,>57,-19%,2%
O=C(O)COCCN1CCN([C@@H](c2ccccc2)c2ccc(Cl)cc2)CC1,0%[12.8 µM],>57,28%[12.8 µM],7%[3.58 µM]
COc1cccc(C2CC(c3ccc(C)cc3)Nc3nc(N)nn32)c1 (configuration not stated),7%,>57,4µM*[single pt active],-1%
Cc1noc(/C=C/N(C)C)c1S(=O)(=O)N1CCc2ccccc21,16%,>57,4µM*[single pt active],?
NNC(=O)Cc1cccnc1,-2%[5.75 µM],>57,5%[5.75 µM],0%[8 µM]
CN1CCN(c2ncnc3ccc(-c4ccccc4C(F)(F)F)cc23)CC1,10%,>57,126%,13µM*
CCOC(=O)N1CCN(C(=O)c2cnn3ccccc23)CC1,25%,>57,4µM*[single pt active],5%
COc1ccc2cc3cc(C(=O)NCc4ccc5c(c4)OCO5)oc3nc2c1,-2%,>57,3%,9%
COc1ccc(OC)c(C2CC(=O)N3CN(c4cccc(Cl)c4C)CSC3=C2C#N)c1 (configuration not stated),12%,>57,4µM*[single pt active],?
Cc1csc(Sc2nc3c(c(=O)[nH]c(=O)n3C)n2CCCc2ccccc2)n1,-5%,>57,16µM*[single pt active],-13%
N#CCSc1nc2ccccc2c(=O)n1CCC(=O)NCCc1ccccc1,-3%,>57,16µM*[single pt active],1%
CCOC(=O)CN1c2ccccc2NC(=O)CC1C (configuration not stated),13%,>57,4µM*[single pt active],-6%
COc1cc2ccc(=O)oc2c(O)c1OCC=C(C)C,-1%,>57,-3%,?
Cc1nc2ccc(S(=O)(=O)NC(C(=O)Nc3nccs3)C(C)C)cc2s1 (configuration not stated),9%,>57,4µM*[single pt active],-11%

# Source: PubChem BioAssay
